# Assay results reported in the supplement of paper PMC6555819.
# What was measured:
# Assay in all cases: PBM binding z-score (relative to random genomic background probes); higher = stronger binding; sequences stand for … in GC…GCGATTGACAGCGTAGAATGAAGG
# [1] = tested on: FXR:RXRa (NR concentration 270 nM, RXRa partner concentration 90 nM)
# How it was run: (§1)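 Binding z-scores take random background probes as their reference. They come from custom Agilent 4×180K protein-binding microarrays incubated 1 h with ligand-free nuclear receptor dimers, with antibodies against each partner (one per run) detecting binding. Scanned fluorescence was regression-normalized.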
# [2] = tested on: LXRa:RXRa (NR concentration 270 nM, RXRa partner concentration 90 nM)
# How it was run: as §1
# [3] = tested on: LXRa homodimer (NR concentration 270 nM)
# How it was run: as §1
# [4] = tested on: LXRb:RXRa (NR concentration 270 nM, RXRa partner concentration 90 nM)
# How it was run: as §1
# [5] = tested on: LXRb homodimer (NR concentration 270 nM)
# How it was run: as §1
# [6] = tested on: PPARa:RXRa (NR concentration 270 nM, RXRa partner concentration 90 nM)
# How it was run: as §1
# [7] = tested on: PPARg:RXRa (NR concentration 180 nM, RXRa partner concentration 90 nM)
# How it was run: as §1
# [8] = tested on: PPARg:RXRa 270nM:90nM, anti-RXR (NR concentration 270 nM, RXRa partner concentration 90 nM)
# How it was run: as §1
# [9] = tested on: PPARg:RXRa 30nM:10nM, anti-RXR (NR concentration 30 nM, RXRa partner concentration 10 nM)
# How it was run: as §1
# [10] = tested on: PPARg:RXRa 90nM:30nM, anti-RXR (NR concentration 90 nM, RXRa partner concentration 30 nM)
# How it was run: as §1
# [11] = tested on: PPARg:RXRa DBDmut IVT, anti-RXR (DBD mutation: RXRa K156A/R161A, NR concentration 270 nM, RXRa partner concentration 90 nM)
# How it was run: as §1
# [12] = tested on: PPARg:RXRa IVT, anti-PPARg (NR concentration 270 nM, RXRa partner concentration 90 nM)
# How it was run: as §1
# [13] = tested on: PPARg DBDmut:RXRa IVT, anti-PPARg (DBD mutation: PPARg1 K132A/R137A, NR concentration 270 nM, RXRa partner concentration 90 nM)
# How it was run: as §1
# [14] = tested on: PPARg DBDmut IVT, anti-PPARg (DBD mutation: PPARg1 K132A/R137A, NR concentration 270 nM)
# How it was run: as §1
# [15] = tested on: PPARg homodimer (NR concentration 180 nM)
# How it was run: as §1
# [16] = tested on: PXR:RXRa (NR concentration 270 nM, RXRa partner concentration 90 nM)
# How it was run: as §1
# [17] = tested on: PXR homodimer (NR concentration 270 nM)
# How it was run: as §1
# [18] = tested on: RARa:RXR (NR concentration 270 nM, RXRa partner concentration 90 nM)
# How it was run: as §1
# [19] = tested on: RARa homodimer (NR concentration 270 nM)
# How it was run: as §1
# [20] = tested on: RARb:RXRa (NR concentration 270 nM, RXRa partner concentration 90 nM)
# How it was run: as §1
Sequence,PBM binding z-score [1],PBM binding z-score [2],PBM binding z-score [3],PBM binding z-score [4],PBM binding z-score [5],PBM binding z-score [6],PBM binding z-score [7],PBM binding z-score [8],PBM binding z-score [9],PBM binding z-score [10],PBM binding z-score [11],PBM binding z-score [12],PBM binding z-score [13],PBM binding z-score [14],PBM binding z-score [15],PBM binding z-score [16],PBM binding z-score [17],PBM binding z-score [18],PBM binding z-score [19],PBM binding z-score [20]
CCTAGCAGGCCAGGGTCGCTCAAGCATTTCGCTT,1.21,1.49,-0.612,1.26,-1.47,2.58,-0.528,0.271,-1.11,-0.71,-0.39,-0.535,-1.87,-2.27,-0.112,1.78,-0.439,1.84,-0.399,0.562
GCGACTGGGGCATCATCAGGTTACCATAACTTAA,0.261,0.0527,0.169,1.57,-0.509,1.46,1.1,0.894,-0.0999,0.381,4.15,3.3,-0.137,-0.42,0.121,0.266,-0.0234,1.05,-0.63,0.767
TCATAAAGGTAATACAGGTGAAAGTCGGCATCTA,1.53,2.4,0.378,1.49,0.311,2.48,1.23,3,4.29,3.61,3.29,2.39,0.311,0.578,1.44,1.05,0.48,1.52,0.815,1.43
CGAACTAGGTCATTGACAGCACAGTGAATAGTAA,4.2,2.64,0.265,2.07,0.329,4.78,7.32,6.23,3.86,5.6,7.82,8.09,2.12,2.03,1.52,1.18,0.34,1.77,0.733,3.58
ACAGACAAGTGATGAAGGTAACTCAGGCTATCAT,-0.375,-0.259,-0.503,-0.446,-0.469,-0.37,0.531,-0.282,-0.0857,-0.2,-0.565,-0.0204,0.0249,-0.152,-0.0362,-0.39,-0.0518,-0.0214,0.43,-0.307
GCAGACGGGTGAAACGCAGGTAACTCAGGGTGGC,-0.349,-0.337,-0.751,-0.502,-1.12,0.266,0.241,-0.502,-0.732,-0.536,-0.241,-0.0586,-1.33,-0.958,-0.685,-0.244,-0.933,0.253,-0.996,0.14
CCTGCTAGGACATGGTCAGCTAATCTACAGTATG,-0.435,-0.686,-0.63,-0.793,-0.639,-1.84,0.246,-0.764,-0.445,-0.928,0.152,-0.597,-0.458,-0.543,-0.902,-0.794,-0.746,-0.925,-0.734,0.0895
TCTCGGAGGACGCGAAGGTCAGAGCTTTCCAGAG,0.524,0.815,-0.319,0.715,-1.33,1.69,-0.182,1.06,1.62,1.21,0.846,-0.0947,-1.23,-1.47,0.0628,1.33,-0.286,1.61,-0.357,2.7
CGAACTAGGTCATCCAGGCCAGTGAATACATTGA,4.42,2.58,0.198,1.84,-0.0916,4.97,7.7,6.3,3.77,5.63,7.88,8.53,3.15,2.65,2.08,1.61,0.572,2.4,0.167,3.91
AATAGCAGGCCAAGGGTCACTCAAGATTAGTCCG,2.6,3.25,0.455,2.65,-0.0727,4.75,8.33,7.83,6.83,8.23,2.14,4.27,0.158,-0.162,1.57,3.26,-0.222,4.09,0.758,3.54
GCTTGTAGACCAAGGTTAAGAAAGACTAAGCTAA,-0.248,0.608,-0.357,0.335,-0.903,1.16,0.792,1.61,0.387,1.17,1.25,0.819,0.464,0.161,-0.164,0.252,-0.358,0.313,0.313,0.654
CGTCCAAGGTCACAGGTCAGTGAAGAGATGACGG,7.44,5.62,1.31,4.1,0.374,6.12,7.73,6.93,3.6,5.82,4,5.24,0.709,0.624,2.75,4.99,0.786,6.06,1.32,5.63
CCTACTGGCCCATCAGGTCATTGATATCAACGTT,1.56,1.2,1.15,1.63,0.0775,1.62,0.503,1.07,0.112,0.701,-0.199,1.1,-0.917,0.381,1.47,1.61,0.678,1.83,0.604,1.71
AATCGGAGGACAAAGGTCAGAGCTACGCCAGTGA,4.21,4.44,1.79,3.53,0.469,5.18,8.17,7.23,6.45,7.59,0.506,4.15,0.0778,-0.0229,2.97,3.75,0.501,4.48,0.693,4.54
ACAGACAGGTGGGTGAAGGTAACTCAGCTGGACG,0.0751,-0.222,-0.335,-0.235,-0.295,0.238,0.861,0.585,-0.13,0.177,0.962,1.16,0.32,-0.724,0.276,-0.217,0.171,0.0103,-0.0597,0.155
CAACCTAGGTCAAGGTCAAAGTCGGTTTGTGCCA,6.38,5.56,3.63,4.92,1.07,5.51,5.92,5.74,2.75,4.69,4.85,5.78,-0.338,0.164,3.33,5.19,1.48,5.29,0.703,5.17
CCTCCTGGGCCAAGGTCATTGATCAGTCAAAGCA,2.96,2.89,1.06,2.86,-0.68,3.57,1.39,2.83,0.457,1.75,-0.293,1.48,-1.33,-1.61,1.55,3.38,0.83,3.49,-0.129,3.47
GGAACGAGGGCATTCGAGTTGATAGGATGGCGAT,1.38,1.66,-0.255,-0.172,-0.504,1.12,1.01,0.531,-0.182,-0.00549,2.57,2.23,-0.409,-0.611,0.00316,3.7,1.31,0.433,-0.456,1.75
TCTTATAGATCAAGCAGGTTAAGAAAGCCTGAGT,0.514,0.381,-0.0643,0.19,-0.324,0.961,-0.00693,1.62,3.48,2.75,2.41,0.395,0.287,0.665,0.243,0.691,0.364,0.658,0.426,0.33
GCTGCTAGGTCAACTGATGGTAAGCTAAAGCTCG,3.67,2.53,-0.233,1.66,-0.0534,3.56,2.6,2.85,0.773,2.04,5.03,3.79,-0.843,-0.572,1.33,1.29,-0.824,2.02,0.282,4.06
CAAACTAGGTCACCGGTAGGTCAAAGTCCGCATG,5.71,4.92,3.87,4.52,0.66,5.98,9.32,7.44,5.74,7.12,8.32,9.19,3.98,4.14,4.51,4.51,0.526,5.43,1.6,4.95
TCATATAGGTTATACAGGTGAAAGTCGGCATCTA,1.71,2.32,0.882,1.82,0.833,2.99,2.56,3.17,3.94,3.58,4.73,4.18,1.95,0.981,1.6,1.27,1.03,1.9,1.84,1.51
CCTCGGAGGACAACAGGAGGTCAGAGGTGCCAGA,1.07,1.95,2.19,1.34,-0.628,2.04,1.1,1.57,-0.13,0.94,-0.227,0.737,-1.23,-1.03,1.99,2.36,0.719,2.6,0.638,3
TCATATAGGTAATACAGGTGAAAGTGGGCATCTA,1.4,1.27,0.56,1.21,0.302,2.33,2.41,3.18,4.26,3.72,4.07,3.76,0.893,1.47,1.79,1.02,0.455,1.35,1.57,0.826
ACAGACAGGTGTTGAAGGTAACTCAGGCTATCAT,-0.0696,-0.375,-0.136,-0.298,-0.389,-0.0786,0.432,-0.232,-0.26,-0.54,-0.116,-0.388,-0.275,0.107,-0.0576,-0.158,0.379,0.0742,-0.513,-0.084
CGGAGTAGGTTATGGGGCATTCAGGCAACGGTGA,0.339,0.3,0.0885,0.718,-0.187,2.92,4.95,5.93,5.09,6.03,4.84,5.14,0.983,-0.0364,1.28,0.209,0.125,0.151,0.386,0.965
TAGCCTATGTCATTGGGCCAGTATAGTACGCATC,-0.278,-0.41,-0.519,-0.0433,-0.648,0.0352,0.577,0.178,0.0263,0.065,0.158,0.381,0.11,0.249,-0.0273,-0.188,-0.118,-0.0244,-0.0402,0.0995
CTCGAAAGGGCGGTTGAGGTGAGTATACGGATAA,1.23,-0.197,-0.251,-0.253,-0.452,0.0374,0.00915,-0.518,-0.508,-0.301,-0.112,-0.15,0.116,0.0622,0.247,0.233,0.128,0.395,-0.275,1.08
GATACAGGGTCAGCTAGACGCCAGAGTATGGAAA,4.79,2.3,-0.39,2.07,-0.431,4.71,3.71,3.1,0.594,1.97,0.771,2.21,0.485,0.334,1.15,1.76,0.0262,2.72,-0.118,3.9
